Test results as given in publication PMC5540273 (PLoS ONE, 2017).

Key:
Conditions in all cases: concentration: 1 μM, replicates: in singlicate; n = 1
[1] = test system: WNK1
[2] = test system: WNK2
[3] = test system: WNK3
[4] = test system: WNK4
[5] = test system: T1, YANK1
T1 construct: gene STK32A

[6] = test system: T2, YANK2
T2 construct: gene STK32B

[7] = test system: T3, YANK3
T3 construct: gene STK32C

[8] = test system: T4, YES
T4 construct: gene YES1

[9] = test system: T5, YSK1
T5 construct: gene STK25

[10] = test system: T6, YSK4
T6 construct: gene MAP3K19
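Also: KINOMEscan kinase panel screen.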

SMILES | %Inh [1] | %Inh [2] | %Inh [3] | %Inh [4] | %Inh [5] | %Inh [6] | %Inh [7] | %Inh [8] | %Inh [9] | %Inh [10]
Cc1ccc(C(=O)N2CC[C@@H](O)C2)cc1-n1c(C)cc(OCc2ccc(F)cc2F)c(Br)c1=O | 0% | 0% | 0% | 0% | 0% | 0% | 0% | 20% | 0% | 0%
Cc1cccc(Nc2nc(N[C@H]3CCNC3)ncc2C(N)=O)c1.Cl [GSK2197149] | 0% | 0% | 0% | 0% | 19% | 0% | 18% | 41% | 52% | 90%
CN(c1ccc(NC(=O)Nc2cc(C(F)(F)F)ccc2F)cc1)c1ccnc(Nc2ccc(S(N)(=O)=O)cc2)n1 [GW809893] | 6% | 0% | 0% | 0% | 17% | 0% | 17% | 80% | 100% | 99.1%
COC(=O)Nc1nc2ccc(Oc3ccc(NC(=O)Nc4cc(C(F)(F)F)ccc4F)cc3)cc2n1C.Cl [GW692089] | 0% | 0% | 46% | 28% | 0% | 19% | 0% | 0% | 0% | 36%
O=C(Nc1cccc(Oc2ccc3nc(NC(=O)C4CC4)cn3n2)c1)c1ccccc1C(F)(F)F | 0% | 0% | 0% | 13% | 0% | 0% | 0% | 50% | 9% | 70%
Cl.c1ccc(-c2ccc3c(Nc4ccc5[nH]ccc5c4)ccnc3c2)nc1 [GW440138] | 0% | 13% | 35% | 55% | 0% | 0% | 0% | 40% | 0% | 51%
COc1ccc(CNC(=O)NC2CCN(c3ccnc(Nc4ccc(F)cc4)n3)CC2)cc1 [GSK1379788] | 0% | 7% | 23% | 27% | 7% | 0% | 0% | 0% | 0% | 14%
COc1cccc(C(=O)Nc2cccc(Oc3ccc4nc(NC(=O)C5CC5)cn4n3)c2)c1 | 0% | 0% | 0% | 0% | 0% | 0% | 0% | 92.7% | 0% | 100%
CN(C)S(=O)(=O)c1cc(-c2ccc3nccc(-c4cccc(S(N)(=O)=O)c4)c3c2)cnc1N [GSK1669921] | 0% | 0% | 0% | 0% | 31% | 0% | 2% | 1% | 0% | 93.3%
Cl.Cl.NCC(NC(=O)c1cc(-c2ccccc2)c(-c2ccnc3[nH]ccc23)s1)c1ccccc1 (centres unmarked) [GSK1321561] | 5% | 100% | 3% | 5% | 48% | 35% | 1% | 41% | 0% | 73%
COc1cc(Nc2nccc(N3CCC(NC(=O)Nc4cccc(C(C)=O)c4)C3)n2)cc(OC)c1OC (centres unmarked) [GSK1379753] | 0% | 65% | 59% | 41% | 14% | 0% | 0% | 12% | 2% | 75%
C[C@@H]1CC[C@@H](C(=O)Nc2ccccc2)CN1c1cc(-c2ccc3c(N)n[nH]c3c2)nc(N)n1 [GSK2286062] | 0% | 0% | 33% | 0% | 15% | 0% | 17% | 0% | 21% | 29%
CN1CCN(CCCNc2nccc(-c3c(-c4ccc(F)cc4)nn4cc(C(F)(F)F)ccc34)n2)CC1 [GW621581] | 3% | 13% | 0% | 0% | 0% | 8% | 0% | 1% | 0% | 9%
COc1cc(Nc2ncc3c(C)nc(-c4cc5ccccc5[nH]4)n3n2)cc(OC)c1OC [GW869516] | 0% | 0% | 0% | 0% | 0% | 0% | 0% | 47% | 0% | 0%
NCCCC(NC(=O)c1cc(Br)c(-c2ccnc3[nH]ccc23)s1)c1ccccc1.O=C(O)C(F)(F)F.O=C(O)C(F)(F)F (centres unmarked) [GSK1287544] | 30% | 0% | 11% | 8% | 0% | 0% | 0% | 0% | 0% | 95.2%
Clc1ccc(-c2nn3ncccc3c2-c2ccnc(Nc3ccc4c(c3)OCCO4)n2)cc1 [GW829116] | 0% | 0% | 0% | 0% | 0% | 21% | 0% | 45% | 0% | 0%
CN1CCN(Cc2cccc(-c3ccc4c(Nc5ccc(Oc6ccccc6)cc5)ccnc4c3)c2)CC1 [GW578342] | 0% | 15% | 31% | 49% | 3% | 0% | 0% | 88% | 12% | 0%
Cn1cc(-c2[nH]c3cc(NC(=O)[C@H](N)C4CCCCC4)cc4c3c2C=NNC4=O)cn1 | 0% | 4% | 0% | 0% | 16% | 0% | 0% | 88% | 47% | 100%
c1ccc(-c2n[nH]cc2Nc2ccnc3ccccc23)nc1 [GW694077] | 0% | 0% | 15% | 4% | 0% | 0% | 0% | 0% | 12% | 99.1%
CCn1c(-c2nonc2N)nc2c(C#CC(C)(C)O)ncc(OCCCCN)c21.O=C(O)C(F)(F)F.O=C(O)C(F)(F)F [GSK507274] | 19% | 0% | 21% | 3% | 31% | 0% | 24% | 16% | 0% | 99.4%
CC(=O)Nc1nc2cnc(Nc3cc(NC(=O)c4cccc(C5(C#N)CC5)c4Cl)ccc3C)nc2s1 | 0% | 0% | 0% | 0% | 0% | 12% | 25% | 82% | 0% | 0%
COc1ccc(Nc2nccc(N3CCC(NC(=O)Nc4cccc(OC)c4)C3)n2)cc1 (centres unmarked) [GSK1379742] | 0% | 18% | 19% | 0% | 10% | 0% | 0% | 0% | 0% | 23%
COC(=O)Nc1nc2cc(Oc3ccc(NC(=O)Nc4cc(C(F)(F)F)ccc4F)cn3)ccc2[nH]1.Cl.Cl [GW681170] | 6% | 8% | 22% | 39% | 9% | 16% | 0% | 24% | 0% | 87%
CC(=O)N1CCN(c2ccc(Nc3nccc(-c4sc(C(C)C)nc4-c4cccc(NS(=O)(=O)c5cccc(Cl)c5)c4)n3)cn2)CC1 [GSK1660437] | 2% | 11% | 0% | 0% | 3% | 77% | 0% | 92.4% | 0% | 9%
O=C(Nc1n[nH]c2cc(-c3ccoc3)ccc12)C1CC1 [SB-738481] | 0% | 0% | 0% | 7% | 0% | 0% | 0% | 3% | 0% | 89%
CC(C)c1nc(-c2cccc(NS(=O)(=O)c3c(F)cccc3F)c2F)c(-c2ccnc(Nc3ccc(N4CCOCC4)nc3)n2)s1 [GSK2008607] | 3% | 13% | 23% | 59% | 14% | 48% | 1% | 99.6% | 56% | 85%
Cc1ccc(F)c(C(=O)Nc2cccc(-c3nn4ccccc4c3-c3ccnc(Nc4cccc(F)c4)n3)c2)c1F [GSK361061] | 0% | 6% | 3% | 0% | 6% | 47% | 6% | 95.3% | 0% | 0%
COCCOCCOc1cc2ncc3c4ccc(C#N)cc4[nH]c3c2cc1OC | 0% | 0% | 0% | 0% | 0% | 0% | 0% | 13% | 0% | 93.7%
CSc1cccc2c(-c3ccncn3)c(-c3ccc(F)cc3)nn12 [GW514786] | 0% | 1% | 22% | 24% | 23% | 24% | 2% | 4% | 0% | 0%
